Consider 53 compounds from PubChem BioAssay AID485297 (National Center for Advancing Translational Sciences (NCATS), 2010).

The campaign covered roughly 320,000 compounds. About 9,100 (2.8%) were called active. Not shown: some 3% with an inconclusive outcome. Calls follow the shape of the dose curve; as a rule, active = well fitted activation curve with a large enough effect; inconclusive = small, poorly fitted or top-dose-only effect; inactive = no such curve, though single readings can be large or run the other way. Many of the other results were omitted from the sample, so actives are more common in it than they were.
Potency is read from the fitted curve at half-maximal effect.

This assay in a line: qHTS Assay for Rab9 Promoter Activators. Also: nearly all actives have a fitted effect of over 60% in size. As to activation, negative = inhibition: % of control where 0% means no effect. As to conditions: Huh7 Rab9 promoter-luciferase reporter, luminescence, 24 h; series mostly up to 9.22 µM; activation, negative = inhibition: at the top concentration. Put shortly: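 Using Huh7 cells stably transfected with Rab9 promoter–luciferase, compounds were incubated 24 h at 37 °C, 5% CO2; luciferase luminescence was read 10 min after reagent addition.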
(In qHTS, concentration-response curves come from the screen itself.)
For `COc1cc(OC)c(N2CC(C(=O)Nc3cc(Cl)ccc3N3CCOCC3)CC2=O)cc1Cl` (stereo not drawn), the “activation, negative = inhibition” value was -16.4% (inactive). On the same count and under the same terms, the result for `Cc1cc(C(F)(F)F)nc(SCC(=O)Nc2nccs2)n1` reads 2.24% (inactive); that for `Cc1ccc(OCC(=O)Nc2nnc(-c3ccco3)s2)cc1`, 0.409% (inactive). Consider `O=C1c2ccccc2C(=O)N1Cc1cc(-c2ccccc2Cl)no1`, for which the “activation, negative = inhibition” value was 0.361% (inactive). For `COc1cccc(C(=O)NCCSc2ccc(Br)cc2)c1`, the “activation, negative = inhibition” value is -5.78% (inactive).

`CC(=O)Nc1ccc(Nc2cc(C)nc(Nc3ccc(NC(C)=O)cc3)n2)cc1`: the “activation, negative = inhibition” value is 6.88% (inactive). Take `CCOC(OCC)c1ccc(/C=C\c2nccc(N)n2)cc1`: the Potency was 1.78 µM (active). In the case of `Cc1nn(Cc2ccccc2)c(C)c1C(=O)N1CCN(CC(=O)Nc2ccccc2Cl)CC1`, the “activation, negative = inhibition” value is -0.872% (inactive). Still for that read-out and setting: the result for `O=C(Nc1cccc(S(=O)(=O)N2CCCCC2)c1)c1ccc2c(c1)OCO2` reads -5.6% (inactive). Take `Nc1ccc2nn(-c3ccc(Cl)cc3)nc2c1`: the Potency is 0.224 µM (active).

Turning to `NC(=O)NC(CC(=O)NNC(=O)c1ccccn1)c1ccc(Cl)cc1` (stereo not drawn), the “activation, negative = inhibition” value was -15.9% (inactive). In the case of `O=C(Nc1nc2ccccc2s1)c1ccc2c(c1)OCO2`, the Potency was 0.316 µM (active).

As for `Cc1ccc(NC(=O)NC(=O)c2ccccc2)cc1F`, the Potency was 0.398 µM (active). For `Cc1ccc(-c2noc(C3CCCN(C(=O)c4cccc(Cl)c4)C3)n2)o1` (stereo not drawn), the Potency is 3.55 µM (active). Regarding `COc1ccc(C2/C(=C(/O)c3ccccc3)C(=O)C(=O)N2C)c(OC)c1` (stereo not drawn), the “activation, negative = inhibition” value is -1.85% (inactive). On to `O=C(COC(=O)CCCN1C(=O)c2cccc3cccc(c23)C1=O)NC1CCS(=O)(=O)C1` (stereo not drawn), for which the “activation, negative = inhibition” value is -1.11% (inactive). For the compound `COc1ccc(OCCCC(=O)NCCc2ccccc2)cc1`, the “activation, negative = inhibition” value was -0.814% (inactive). With `CS(=O)(=O)N1CCc2nc(-c3ccccc3)sc2C1`, the Potency was 1.58 µM (active). Consider `Cc1ccc(Nc2nnc(SCC(=O)c3cc4ccccc4o3)s2)cc1C`, for which the “activation, negative = inhibition” value is 4.96% (inactive). Regarding `O=C1/C(=C/c2ccc3c(c2)OCO3)CCC/C1=C\c1ccc2c(c1)OCO2`, the “activation, negative = inhibition” value is -1.72% (inactive). `Cc1ccccc1Nc1nc(N)nc(CN2CCN(c3ccccn3)CC2)n1`: the “activation, negative = inhibition” value was 1.52% (inactive). Turning to `CNC(=O)C1CC(=O)N(c2ccc(OCC(=O)Nc3ccccc3C)cc2)C1` (stereo not drawn), the “activation, negative = inhibition” value is 5.32% (inactive). For the compound `O=C(O)c1cccc(N=NN2CCCCCC2)c1`, the Potency is 0.282 µM (active).

Regarding `Cc1ccc(OCCC(=O)Nc2ccc(S(=O)(=O)Nc3nccs3)cc2)cc1`, the “activation, negative = inhibition” value was -11.6% (inactive). Same read-out and setting: the result for `CCOc1ccc(C(=O)CCC(=O)Nc2ccncc2)cc1` reads 0.344% (inactive); that for `Cc1ccc(OCCCC(=O)Nc2ccc3c(c2)OCCO3)cc1`, -3.01% (inactive). Take `Cc1cc(O)c(NC(=O)c2ccc(C)c([N+](=O)[O-])c2)cc1C`: the Potency was 2.82 µM (active). Regarding `CCn1c(SCC(=O)Nc2nccs2)nnc1-c1ccco1`, the “activation, negative = inhibition” value is -18.2% (inactive). The same measure, in the same setting: the result for `CN(CCOc1ccccc1)C(=O)c1cc(COc2c(F)cccc2F)on1` reads 3.49% (inactive). On to `O=C(CN1CCc2cc3c(cc2C1)OCCCO3)Nc1ccccc1`, for which the “activation, negative = inhibition” value is -2.47% (inactive). Turning to `CC(=O)c1ccc(NC(=O)c2ccc3c(Cl)c4c(nc3c2)CCCC4)cc1`, the “activation, negative = inhibition” value is -18.7% (inactive). On the same count and under the same terms, in the case of `Cc1cc(C)cc(NC(=O)NC2CCN(CC(=O)Nc3cccc(Cl)c3C)CC2)c1` it was -3.85% (inactive). Consider `COc1ccc([C@H]2CC(=O)C=C(/C=C/c3ccc(Cl)cc3)C2)cc1`, for which the “activation, negative = inhibition” value was 4.04% (inactive).

On to `COc1ccc(C(=O)Nc2ccc3c(c2)OCO3)cc1OC`, for which the Potency was 4.47 µM (active).

Regarding `Cc1ccc(C(=O)Nc2ccc3c(c2)OCO3)cc1S(=O)(=O)N1CCCCC1`, the “activation, negative = inhibition” value was 22% (inactive). As to `CC(=O)Nc1cccc(-c2nc3ccccc3s2)c1C`, the “activation, negative = inhibition” value was 11% (inactive). As for `Cc1ccc(S(=O)(=O)CCC(=O)OCC(=O)NCCc2ccc(S(N)(=O)=O)cc2)cc1`, the “activation, negative = inhibition” value is -4.91% (inactive).

On to `C[C@@H]1NC(=O)[C@@]2(C)[C@@H](c3ccccc3)[C@H]3COc4ccccc4[C@@H]3N2C1=O`, for which the “activation, negative = inhibition” value was 6.2% (inactive). As for `Cc1cccc(Nc2nnc(SCC(=O)c3c(N)n(C4CC4)c(=O)[nH]c3=O)s2)c1C`, the “activation, negative = inhibition” value was -5.09% (inactive).

Regarding `CCOC(=O)CCCNC(=O)COC(=O)/C=C/c1ccc2c(c1)OCO2`, the “activation, negative = inhibition” value was 1.1% (inactive). In the case of `COc1cccc(NC(=O)CN(C)C(=O)CSC(=S)N2CCCC2)c1`, the “activation, negative = inhibition” value is 11.8% (inactive). For `CCN(CC)CCN1C(=O)C(=O)/C(=C(/O)c2ccc(OC)c(OC)c2)C1c1ccccn1` (stereo not drawn), the “activation, negative = inhibition” value is 0.612% (inactive). Regarding `Cc1cc2nc(SCCN3CCOCC3)[nH]c2cc1C`, the Potency was 3.55 µM (active).

On to `COC(=O)c1cc(-c2cccs2)nc2ccccc12`, for which the activation, negative = inhibition is -3.27% [at 1.84 µM] (inactive). The same measure, in the same setting: the result for `COc1cc(OC)cc(-c2nc(=S)n3ccsc3n2)c1` reads 17.6% (inactive); that for `Cc1ccsc1C(=O)NC1CCCCC1C` (stereo not drawn), -3.85% (inactive).

Take `CCCCNC(=O)C(=O)c1ccccc1NC(C)=O`: the “activation, negative = inhibition” value was 5.62% (inactive). Still for that read-out and setting: in the case of `Cc1cc(Cl)c2oc(C(=O)N3CCC(O)(c4ccccc4)CC3)c(C)c2c1` it was 2.32% (inactive); in that of `CC(=O)Nc1ccc(NC(=O)CSc2nnc(C3CC3)n2-c2ccccc2)cc1`, -4.66% (inactive). As to `COCCn1c(C)cc(C2=NNC(=Nc3ccc(F)cc3)SC2)c1C`, the Potency was 3.55 µM (active).

Take `CCOc1cccc(NC(=O)CC#N)c1`: the “activation, negative = inhibition” value was -2.84% (inactive). With `CN1CCN(S(=O)(=O)c2ccc(N3CCN(c4ccccc4O)CC3)c([N+](=O)[O-])c2)CC1`, the “activation, negative = inhibition” value was -3.77% (inactive). Still for that read-out and setting: in the case of `CN(CCc1ccccc1)c1ccc([N+](=O)[O-])cn1` it was 16.6% (inactive).
